According to ChEMBL document CHEMBL1961873, “Compounds: GSK PKIS; Assays: Nanosyn kinase panel” (2012):

Assays:
[1] = tested on: Epidermal growth factor receptor (Homo sapiens), P00533 [T790M]; settings: at 1 µM
[2] = tested on: Epidermal growth factor receptor (Homo sapiens), P00533 [L858R,T790M]; settings: at 0.1 µM
[3] = tested on: Epidermal growth factor receptor (Homo sapiens), P00533 [L858R,T790M]; settings: at 1 µM
[4] = target: Ephrin type-A receptor 2 (Homo sapiens) (UniProt P29317); settings: at 0.1 µM
[5] = target: Ephrin type-A receptor 2 (Homo sapiens) (UniProt P29317); settings: at 1 µM
[6] = target: T1, Ephrin type-A receptor 3 (Homo sapiens) (UniProt P29320); settings: at 0.1 µM
T1 sequence (whole entry): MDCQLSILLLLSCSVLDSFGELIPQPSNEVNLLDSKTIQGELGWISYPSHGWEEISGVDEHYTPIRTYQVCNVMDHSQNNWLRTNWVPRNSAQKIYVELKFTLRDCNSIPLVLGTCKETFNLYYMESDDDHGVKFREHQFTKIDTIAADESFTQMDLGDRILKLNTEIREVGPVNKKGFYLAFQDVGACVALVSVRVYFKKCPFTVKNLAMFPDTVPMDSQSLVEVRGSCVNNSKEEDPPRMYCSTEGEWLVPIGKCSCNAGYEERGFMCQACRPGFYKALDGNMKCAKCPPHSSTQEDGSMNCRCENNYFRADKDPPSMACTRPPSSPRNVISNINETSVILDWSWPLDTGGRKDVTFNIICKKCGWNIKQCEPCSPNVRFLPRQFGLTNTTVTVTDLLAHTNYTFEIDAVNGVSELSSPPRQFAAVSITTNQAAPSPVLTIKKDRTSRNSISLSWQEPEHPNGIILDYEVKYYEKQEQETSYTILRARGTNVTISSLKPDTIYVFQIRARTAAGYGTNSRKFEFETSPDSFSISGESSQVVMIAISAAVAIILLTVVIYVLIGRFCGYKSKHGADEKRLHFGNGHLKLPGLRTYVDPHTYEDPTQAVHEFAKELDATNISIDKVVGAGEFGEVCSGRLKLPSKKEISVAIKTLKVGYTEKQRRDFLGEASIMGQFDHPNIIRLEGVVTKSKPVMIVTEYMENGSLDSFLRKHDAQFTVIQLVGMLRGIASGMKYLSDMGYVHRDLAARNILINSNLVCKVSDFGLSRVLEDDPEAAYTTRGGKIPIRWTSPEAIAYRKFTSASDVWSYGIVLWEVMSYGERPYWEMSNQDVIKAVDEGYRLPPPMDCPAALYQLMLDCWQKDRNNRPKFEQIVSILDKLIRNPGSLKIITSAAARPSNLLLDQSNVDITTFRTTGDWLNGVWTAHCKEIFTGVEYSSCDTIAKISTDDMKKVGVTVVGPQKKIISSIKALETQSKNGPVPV

[7] = target: T1, Ephrin type-A receptor 3 (Homo sapiens); settings: at 1 µM
[8] = target: Ephrin type-A receptor 4 (Homo sapiens) (UniProt P54764); settings: at 0.1 µM
[9] = target: Ephrin type-A receptor 4 (Homo sapiens) (UniProt P54764); settings: at 1 µM
[10] = target: T2, Ephrin type-B receptor 2 (Homo sapiens) (UniProt P29323); settings: at 0.1 µM
T2 sequence (whole entry): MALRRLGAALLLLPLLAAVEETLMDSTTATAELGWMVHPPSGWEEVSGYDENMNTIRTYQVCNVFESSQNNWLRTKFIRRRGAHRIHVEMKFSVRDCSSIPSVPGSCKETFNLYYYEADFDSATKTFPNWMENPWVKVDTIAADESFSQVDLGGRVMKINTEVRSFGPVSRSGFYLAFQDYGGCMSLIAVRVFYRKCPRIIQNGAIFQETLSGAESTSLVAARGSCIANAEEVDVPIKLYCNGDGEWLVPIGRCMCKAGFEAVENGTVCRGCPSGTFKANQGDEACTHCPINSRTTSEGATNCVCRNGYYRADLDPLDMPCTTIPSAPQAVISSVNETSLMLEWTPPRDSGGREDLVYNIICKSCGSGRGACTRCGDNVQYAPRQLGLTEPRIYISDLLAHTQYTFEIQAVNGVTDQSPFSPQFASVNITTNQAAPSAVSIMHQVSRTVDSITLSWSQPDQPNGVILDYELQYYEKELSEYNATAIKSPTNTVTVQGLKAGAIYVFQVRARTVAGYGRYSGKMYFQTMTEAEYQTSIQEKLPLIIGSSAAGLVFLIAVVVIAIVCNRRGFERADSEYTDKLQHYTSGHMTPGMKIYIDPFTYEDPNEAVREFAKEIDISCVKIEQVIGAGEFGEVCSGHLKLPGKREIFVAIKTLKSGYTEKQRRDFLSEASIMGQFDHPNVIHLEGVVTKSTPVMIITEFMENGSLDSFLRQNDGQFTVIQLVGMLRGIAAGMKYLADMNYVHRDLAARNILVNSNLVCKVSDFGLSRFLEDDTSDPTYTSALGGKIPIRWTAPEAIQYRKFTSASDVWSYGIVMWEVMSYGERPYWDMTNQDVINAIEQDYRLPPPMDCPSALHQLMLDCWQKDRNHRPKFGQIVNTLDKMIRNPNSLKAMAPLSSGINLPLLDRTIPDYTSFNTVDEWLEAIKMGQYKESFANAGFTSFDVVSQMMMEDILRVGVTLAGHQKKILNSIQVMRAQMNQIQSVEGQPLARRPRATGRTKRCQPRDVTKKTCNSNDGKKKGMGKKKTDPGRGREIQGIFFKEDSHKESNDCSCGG

[11] = target: T2, Ephrin type-B receptor 2 (Homo sapiens); settings: at 1 µM
[12] = target: T3, Ephrin type-B receptor 3 (Homo sapiens) (UniProt P54753); settings: at 0.1 µM
T3 sequence (whole entry): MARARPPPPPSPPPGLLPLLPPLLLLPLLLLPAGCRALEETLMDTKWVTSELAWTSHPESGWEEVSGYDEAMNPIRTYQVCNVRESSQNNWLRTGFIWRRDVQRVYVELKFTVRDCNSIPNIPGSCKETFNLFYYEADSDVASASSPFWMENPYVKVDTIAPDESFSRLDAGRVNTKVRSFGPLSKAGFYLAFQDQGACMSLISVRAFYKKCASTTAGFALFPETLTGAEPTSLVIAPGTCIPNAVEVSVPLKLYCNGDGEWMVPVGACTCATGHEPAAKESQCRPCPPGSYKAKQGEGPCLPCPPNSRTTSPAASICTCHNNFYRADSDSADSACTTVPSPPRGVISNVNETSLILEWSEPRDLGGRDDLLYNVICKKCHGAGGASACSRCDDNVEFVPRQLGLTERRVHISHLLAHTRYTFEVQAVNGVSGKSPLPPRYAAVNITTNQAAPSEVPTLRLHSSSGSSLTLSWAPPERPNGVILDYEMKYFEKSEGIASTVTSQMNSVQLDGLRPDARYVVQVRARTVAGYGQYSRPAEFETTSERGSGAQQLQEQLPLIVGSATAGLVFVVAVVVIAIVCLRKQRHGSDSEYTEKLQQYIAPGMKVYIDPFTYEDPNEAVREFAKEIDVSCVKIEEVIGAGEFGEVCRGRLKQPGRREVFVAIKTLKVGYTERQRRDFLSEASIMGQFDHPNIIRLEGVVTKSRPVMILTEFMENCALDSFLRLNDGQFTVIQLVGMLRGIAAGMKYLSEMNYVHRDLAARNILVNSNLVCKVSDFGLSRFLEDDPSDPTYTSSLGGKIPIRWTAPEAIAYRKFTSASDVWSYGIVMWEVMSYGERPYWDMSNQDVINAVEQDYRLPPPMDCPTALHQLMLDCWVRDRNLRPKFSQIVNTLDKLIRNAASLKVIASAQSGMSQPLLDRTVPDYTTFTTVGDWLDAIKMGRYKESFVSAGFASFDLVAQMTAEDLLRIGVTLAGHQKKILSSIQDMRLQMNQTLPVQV

[13] = target: T3, Ephrin type-B receptor 3 (Homo sapiens); settings: at 1 µM
[14] = target: T4, Ephrin type-B receptor 4 (Homo sapiens) (UniProt P54760); settings: at 0.1 µM
T4 sequence (whole entry): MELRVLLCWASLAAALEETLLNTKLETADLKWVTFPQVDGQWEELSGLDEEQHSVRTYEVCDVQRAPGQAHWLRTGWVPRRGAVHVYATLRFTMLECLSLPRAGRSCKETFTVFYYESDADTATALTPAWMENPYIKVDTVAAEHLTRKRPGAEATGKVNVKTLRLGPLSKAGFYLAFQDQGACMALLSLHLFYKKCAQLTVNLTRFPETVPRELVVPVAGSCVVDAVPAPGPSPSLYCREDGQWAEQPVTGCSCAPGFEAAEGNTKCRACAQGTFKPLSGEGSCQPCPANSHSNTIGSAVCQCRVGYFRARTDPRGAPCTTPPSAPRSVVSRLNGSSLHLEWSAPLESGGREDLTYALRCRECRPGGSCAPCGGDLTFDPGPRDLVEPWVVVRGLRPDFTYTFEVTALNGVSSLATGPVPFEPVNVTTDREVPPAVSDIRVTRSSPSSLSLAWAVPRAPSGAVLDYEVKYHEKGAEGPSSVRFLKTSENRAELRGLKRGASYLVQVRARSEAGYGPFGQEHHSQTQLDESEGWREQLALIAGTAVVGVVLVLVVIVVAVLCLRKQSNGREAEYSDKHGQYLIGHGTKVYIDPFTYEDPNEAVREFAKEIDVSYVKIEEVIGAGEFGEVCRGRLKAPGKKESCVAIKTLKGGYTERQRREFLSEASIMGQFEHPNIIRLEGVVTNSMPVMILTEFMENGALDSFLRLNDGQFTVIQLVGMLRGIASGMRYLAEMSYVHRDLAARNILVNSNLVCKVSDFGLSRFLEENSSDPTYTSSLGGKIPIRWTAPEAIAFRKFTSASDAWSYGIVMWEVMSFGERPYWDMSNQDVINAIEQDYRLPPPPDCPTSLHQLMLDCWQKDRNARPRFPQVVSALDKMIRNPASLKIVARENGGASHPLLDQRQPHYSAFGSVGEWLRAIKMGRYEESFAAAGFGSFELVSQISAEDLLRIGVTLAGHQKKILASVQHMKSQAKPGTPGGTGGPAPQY

[15] = target: T4, Ephrin type-B receptor 4 (Homo sapiens); settings: at 1 µM
[16] = target: Receptor tyrosine-protein kinase erbB-2 (Homo sapiens) (UniProt P04626); settings: at 0.1 µM
[17] = target: Receptor tyrosine-protein kinase erbB-2 (Homo sapiens) (UniProt P04626); settings: at 1 µM
[18] = target: Receptor tyrosine-protein kinase erbB-4 (Homo sapiens) (UniProt Q15303); settings: at 0.1 µM
[19] = target: Receptor tyrosine-protein kinase erbB-4 (Homo sapiens) (UniProt Q15303); settings: at 1 µM
[20] = target: Tyrosine-protein kinase Fer (Homo sapiens) (UniProt P16591); settings: at 0.1 µM;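 further: reported figures are averaged percent inhibition of FER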
Sequence of Tyrosine-protein kinase Fer (Homo sapiens) (P16591 whole entry, looked up): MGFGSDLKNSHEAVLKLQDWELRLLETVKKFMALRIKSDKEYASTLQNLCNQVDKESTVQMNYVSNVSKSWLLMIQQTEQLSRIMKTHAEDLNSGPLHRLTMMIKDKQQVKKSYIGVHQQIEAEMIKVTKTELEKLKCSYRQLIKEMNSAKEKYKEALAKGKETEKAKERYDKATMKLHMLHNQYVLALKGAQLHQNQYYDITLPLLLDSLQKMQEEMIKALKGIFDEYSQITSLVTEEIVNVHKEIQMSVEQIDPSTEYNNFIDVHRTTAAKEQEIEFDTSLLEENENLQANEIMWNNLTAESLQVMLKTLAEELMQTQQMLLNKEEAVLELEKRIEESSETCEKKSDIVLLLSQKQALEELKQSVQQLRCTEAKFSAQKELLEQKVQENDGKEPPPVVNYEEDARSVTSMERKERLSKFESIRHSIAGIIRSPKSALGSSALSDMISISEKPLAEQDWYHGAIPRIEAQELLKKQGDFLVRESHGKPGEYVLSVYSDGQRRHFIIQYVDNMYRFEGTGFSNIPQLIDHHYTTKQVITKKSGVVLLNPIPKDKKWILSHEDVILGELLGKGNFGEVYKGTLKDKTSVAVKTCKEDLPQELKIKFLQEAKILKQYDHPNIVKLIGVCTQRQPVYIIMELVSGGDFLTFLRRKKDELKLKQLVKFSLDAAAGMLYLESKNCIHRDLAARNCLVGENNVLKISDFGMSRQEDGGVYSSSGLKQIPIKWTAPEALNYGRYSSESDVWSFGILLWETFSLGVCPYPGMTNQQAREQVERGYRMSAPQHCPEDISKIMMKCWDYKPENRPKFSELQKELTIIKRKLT

Sequence of Epidermal growth factor receptor (Homo sapiens), P00533 [T790M] (P00533 whole entry T790M): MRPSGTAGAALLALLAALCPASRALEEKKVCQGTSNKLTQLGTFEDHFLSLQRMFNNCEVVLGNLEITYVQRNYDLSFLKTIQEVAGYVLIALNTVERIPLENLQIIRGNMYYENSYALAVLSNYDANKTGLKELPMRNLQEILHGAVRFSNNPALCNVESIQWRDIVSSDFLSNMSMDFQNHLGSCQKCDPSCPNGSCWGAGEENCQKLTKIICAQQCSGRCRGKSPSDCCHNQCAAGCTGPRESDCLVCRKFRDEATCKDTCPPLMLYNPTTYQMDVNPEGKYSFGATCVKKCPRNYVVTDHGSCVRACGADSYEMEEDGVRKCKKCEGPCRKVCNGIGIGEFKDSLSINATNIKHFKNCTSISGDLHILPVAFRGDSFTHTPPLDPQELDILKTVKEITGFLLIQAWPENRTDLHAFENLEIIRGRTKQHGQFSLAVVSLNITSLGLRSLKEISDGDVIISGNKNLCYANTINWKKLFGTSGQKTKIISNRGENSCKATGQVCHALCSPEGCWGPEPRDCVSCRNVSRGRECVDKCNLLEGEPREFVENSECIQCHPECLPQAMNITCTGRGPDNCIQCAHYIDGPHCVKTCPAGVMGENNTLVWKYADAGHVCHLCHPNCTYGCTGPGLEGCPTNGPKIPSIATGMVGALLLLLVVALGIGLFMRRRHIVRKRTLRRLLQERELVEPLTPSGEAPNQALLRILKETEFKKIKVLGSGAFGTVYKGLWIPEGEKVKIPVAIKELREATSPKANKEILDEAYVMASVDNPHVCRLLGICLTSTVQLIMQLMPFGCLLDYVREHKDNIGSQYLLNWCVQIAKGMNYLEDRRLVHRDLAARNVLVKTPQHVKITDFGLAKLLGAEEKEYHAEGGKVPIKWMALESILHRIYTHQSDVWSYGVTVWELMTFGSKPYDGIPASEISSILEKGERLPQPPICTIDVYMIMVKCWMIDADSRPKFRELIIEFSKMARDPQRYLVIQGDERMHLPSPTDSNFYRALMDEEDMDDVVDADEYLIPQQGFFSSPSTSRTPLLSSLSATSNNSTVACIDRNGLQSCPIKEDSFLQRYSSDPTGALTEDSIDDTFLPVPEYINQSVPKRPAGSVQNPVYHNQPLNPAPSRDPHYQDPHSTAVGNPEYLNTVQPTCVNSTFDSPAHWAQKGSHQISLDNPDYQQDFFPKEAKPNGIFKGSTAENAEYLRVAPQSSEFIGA
Sequence of Receptor tyrosine-protein kinase erbB-4 (Homo sapiens) (Q15303 whole entry): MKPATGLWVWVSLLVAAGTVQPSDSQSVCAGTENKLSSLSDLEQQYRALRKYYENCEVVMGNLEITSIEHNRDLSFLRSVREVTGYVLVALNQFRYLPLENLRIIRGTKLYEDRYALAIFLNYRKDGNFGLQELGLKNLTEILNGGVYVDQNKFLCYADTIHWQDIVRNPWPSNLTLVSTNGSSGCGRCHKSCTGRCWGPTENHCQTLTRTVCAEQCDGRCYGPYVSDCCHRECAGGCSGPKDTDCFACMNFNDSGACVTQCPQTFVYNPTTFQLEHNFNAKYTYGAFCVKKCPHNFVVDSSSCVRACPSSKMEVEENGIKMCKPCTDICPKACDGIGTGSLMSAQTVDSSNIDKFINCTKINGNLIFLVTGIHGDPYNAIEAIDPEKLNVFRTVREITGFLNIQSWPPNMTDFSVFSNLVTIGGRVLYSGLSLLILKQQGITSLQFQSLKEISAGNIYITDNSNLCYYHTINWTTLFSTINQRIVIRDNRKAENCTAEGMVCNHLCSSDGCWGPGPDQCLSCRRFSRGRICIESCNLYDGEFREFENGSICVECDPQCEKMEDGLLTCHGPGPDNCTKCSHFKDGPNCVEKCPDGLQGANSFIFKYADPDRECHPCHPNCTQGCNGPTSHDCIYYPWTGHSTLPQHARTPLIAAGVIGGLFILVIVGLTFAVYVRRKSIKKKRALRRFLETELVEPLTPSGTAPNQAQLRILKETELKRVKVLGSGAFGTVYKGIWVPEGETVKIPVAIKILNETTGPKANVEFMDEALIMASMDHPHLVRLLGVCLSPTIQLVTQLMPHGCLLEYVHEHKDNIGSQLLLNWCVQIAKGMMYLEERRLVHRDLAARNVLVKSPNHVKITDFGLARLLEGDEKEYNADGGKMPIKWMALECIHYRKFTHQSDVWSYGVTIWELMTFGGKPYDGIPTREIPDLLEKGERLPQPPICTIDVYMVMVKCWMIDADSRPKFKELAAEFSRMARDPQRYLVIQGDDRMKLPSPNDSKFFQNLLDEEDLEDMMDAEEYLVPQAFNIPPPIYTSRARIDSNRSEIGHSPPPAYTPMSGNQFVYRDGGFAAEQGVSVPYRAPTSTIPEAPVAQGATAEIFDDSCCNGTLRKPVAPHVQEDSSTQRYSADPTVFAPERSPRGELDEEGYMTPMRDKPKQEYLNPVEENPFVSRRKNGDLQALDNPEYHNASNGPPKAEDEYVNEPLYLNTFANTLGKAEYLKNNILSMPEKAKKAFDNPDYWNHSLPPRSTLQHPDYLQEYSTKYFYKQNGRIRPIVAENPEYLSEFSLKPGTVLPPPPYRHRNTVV
Sequence of Ephrin type-A receptor 2 (Homo sapiens) (P29317 whole entry): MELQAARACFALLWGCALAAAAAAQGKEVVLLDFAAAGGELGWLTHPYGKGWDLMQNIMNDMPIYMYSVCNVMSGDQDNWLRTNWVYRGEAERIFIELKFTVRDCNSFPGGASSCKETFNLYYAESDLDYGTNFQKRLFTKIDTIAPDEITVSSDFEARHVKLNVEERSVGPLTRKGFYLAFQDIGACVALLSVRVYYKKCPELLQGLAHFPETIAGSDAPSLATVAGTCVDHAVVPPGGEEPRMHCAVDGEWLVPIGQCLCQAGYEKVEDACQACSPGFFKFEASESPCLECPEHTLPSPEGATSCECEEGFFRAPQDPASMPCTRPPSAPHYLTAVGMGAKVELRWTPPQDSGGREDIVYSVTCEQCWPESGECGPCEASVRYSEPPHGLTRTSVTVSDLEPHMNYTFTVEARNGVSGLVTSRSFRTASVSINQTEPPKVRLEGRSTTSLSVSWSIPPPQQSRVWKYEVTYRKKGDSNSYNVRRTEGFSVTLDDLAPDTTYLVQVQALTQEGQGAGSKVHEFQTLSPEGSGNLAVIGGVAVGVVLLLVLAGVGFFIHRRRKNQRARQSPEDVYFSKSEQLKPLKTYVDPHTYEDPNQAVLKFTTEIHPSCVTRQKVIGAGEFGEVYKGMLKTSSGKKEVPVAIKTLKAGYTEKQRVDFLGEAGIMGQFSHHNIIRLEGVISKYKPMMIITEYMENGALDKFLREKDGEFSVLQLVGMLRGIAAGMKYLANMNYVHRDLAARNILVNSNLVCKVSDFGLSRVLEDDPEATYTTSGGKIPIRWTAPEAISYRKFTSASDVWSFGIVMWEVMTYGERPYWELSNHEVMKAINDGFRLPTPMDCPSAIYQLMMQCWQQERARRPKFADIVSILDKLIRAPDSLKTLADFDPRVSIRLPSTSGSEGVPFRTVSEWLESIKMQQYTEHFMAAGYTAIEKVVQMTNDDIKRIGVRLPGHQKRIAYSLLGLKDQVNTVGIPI

SMILES | inhibition [1] | inhibition [2] | inhibition [3] | inhibition [4] | inhibition [5] | inhibition [6] | inhibition [7] | inhibition [8] | inhibition [9] | inhibition [10] | inhibition [11] | inhibition [12] | inhibition [13] | inhibition [14] | inhibition [15] | inhibition [16] | inhibition [17] | inhibition [18] | inhibition [19] | inhibition [20]
COC(=O)Nc1nc2cc(Oc3ccc(NC(=O)Nc4ccccc4)cc3)ccc2[nH]1 | 2.64% | -2.44% | 2.14% | 2.42% | 3.37% | 4.93% | 1.33% | 8.86% | 11.2% | 5.01% | 4.12% | 3.87% | 1.72% | 0.78% | 0.42% | 3.5% | 3.12% | 7.18% | 7.92% | 2.73%
CNC(=O)c1sc(-n2cnc3cc(OC)c(OC)cc32)cc1OCc1ccccc1C(F)(F)F | 0.02% | 0.49% | 1.43% | 2.6% | 2.61% | 3.26% | 7.45% | 7.55% | 13.2% | 5.44% | 14% | 4.48% | 3.52% | 0.98% | 5.78% | 2.12% | 3.74% | 6.92% | 10.3% | 2.95%
CN(C)CCNC(=O)Nc1ccc(N(C)c2ccnc(Nc3ccc(CS(C)(=O)=O)cc3)n2)cc1 | 1.68% | 4.53% | 6.61% | 2.63% | 1.36% | 3.79% | 4.33% | 6.86% | 6.65% | 10.6% | 15.1% | 5.05% | 1.99% | 2.45% | 3.65% | 0.75% | -0.72% | 8.93% | 9.37% | 4.17%
COc1ccccc1-c1cc(/C=C2\C(=O)Nc3ncc(Br)cc32)cc(Br)c1O | 1.53% | 1.24% | 4.48% | 1.75% | 3.18% | 4.45% | 5.49% | 9.58% | 6.4% | 6.05% | 7.78% | 8.03% | 5.59% | 1.76% | 4.26% | 1.14% | -4.15% | 11.2% | 17.7% | 1.71%
O=C(O[C@H]1CN[C@H](C#Cc2cc3ncnc(Nc4ccc5c(cnn5Cc5ccccc5)c4)c3s2)C1)N1CCOCC1 | 9.06% | -5.39% | -1.26% | -1.74% | -2.68% | -0.31% | 0.9% | -0.59% | 1.79% | -3.66% | 1.97% | -0.25% | 2.72% | -1.51% | 0.96% | 6.21% | 48.3% | 107% | 104% | -0.71%
CCOc1ccc2c(-c3ccnc(Nc4cc(OC)cc(C(F)(F)F)c4)n3)cnn2n1 | 0.47% | 0.87% | -2.16% | -2.58% | -0.79% | -0.82% | 1.98% | 2.94% | 6.63% | 3.54% | 8.72% | 2.9% | 1.21% | 2.17% | 1.74% | 2.32% | 2.46% | 4.82% | 4.44% | 2.36%
Cc1cc(O)cc(C)c1/C=C/c1cncc(C(=O)OC(C)(C)C)c1 | 2.69% | 2.41% | 0.87% | 16.6% | 60.8% | 11.2% | 22.4% | 31.1% | 80.6% | 23% | 68% | 17.4% | 49.2% | 24.8% | 70.4% | 1.78% | 2.48% | 8.1% | 16.1% | 4.09%
